This is a sample that favours compounds with a hit; in the whole collection about 3.8% have one here.
TrxR1 inh-1 = rat TrxR1 inhibition. Potency, µM (doses to about 114 µM), without a hit: top-dose activity change, negative = inhibition, actives largely listed as inhibitors. 1% of 390,000 active. AID 588453. recombinant rTrxR1, NADPH fluorescence consumption, selenite substrate; note: potency is the fitted concentration of half-maximal effect; % is set by controls: 0 for no effect and ±100 for the full control effect; nearly all actives have a fitted effect of over 65% in size
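Rat TrxR1 (90 nM in the dispensed reagent) was pre-reduced with 400 uM NADPH for 5 min at room temperature, then incubated with compound for 15 min. After 400 uM selenite was added, NADPH fluorescence (Ex 340/Em 450 nm) was followed for 8 min.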
TrxR1 substrate = substrates of rat thioredoxin reductase 1; O89049; purified TrxR1 substrate turnover, NADPH consumption readout; Potency, µM (series often up to 114 µM), for the others: at the top dose activity change, negative = substrate turnover; 0.01% of 390,000 active; AID 588456; note: potency is the fitted concentration of half-maximal effect; % is set by controls: 0 for no effect and ±100 for the full control effect; nearly all actives have a fitted effect of over 50% in size
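Rat TrxR1, dispensed at 90 nM, was prereduced with 400 uM NADPH (final) for 5 min at ~22 deg C, then incubated with compound 15 min before 400 uM selenite. A first-read NADPH fluorescence drop versus no-compound background flagged substrates.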
VDR inh = inhibitors of human vitamin D receptor; P11473; VDR-SRC2-3 peptide fluorescence polarization, 2 h; Potency, µM, without a hit: max response, negative = inhibition, hits mostly inhibitors; 0.93% of 400,000 active; AID 504847; note: potency is the fitted concentration of half-maximal effect; % is set by controls: 0 for no effect and ±100 for the full control effect
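Two reagent solutions held at 4 deg C in the dark were dispensed, compounds pinned at 23 nl, and the mixture incubated 2 h at room temperature. Read-out: fluorescence polarization of VDR–SRC2-3 peptide binding.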
GCN5L2 inh = blocks human GCN5L2 histone acetyltransferase; Q92830; AID 504327; GCN5L2 HAT assay, ThioGlo1 CoA-SH fluorescence; Potency, µM (doses to about 58.9 µM), for the others: at the top dose activity change, negative = inhibition, hits mostly inhibitors; 0.21% of 390,000 active; note: potency is the fitted concentration of half-maximal effect; % is set by controls: 0 for no effect and ±100 for the full control effect
Target sequence (Q92830 whole entry, looked up): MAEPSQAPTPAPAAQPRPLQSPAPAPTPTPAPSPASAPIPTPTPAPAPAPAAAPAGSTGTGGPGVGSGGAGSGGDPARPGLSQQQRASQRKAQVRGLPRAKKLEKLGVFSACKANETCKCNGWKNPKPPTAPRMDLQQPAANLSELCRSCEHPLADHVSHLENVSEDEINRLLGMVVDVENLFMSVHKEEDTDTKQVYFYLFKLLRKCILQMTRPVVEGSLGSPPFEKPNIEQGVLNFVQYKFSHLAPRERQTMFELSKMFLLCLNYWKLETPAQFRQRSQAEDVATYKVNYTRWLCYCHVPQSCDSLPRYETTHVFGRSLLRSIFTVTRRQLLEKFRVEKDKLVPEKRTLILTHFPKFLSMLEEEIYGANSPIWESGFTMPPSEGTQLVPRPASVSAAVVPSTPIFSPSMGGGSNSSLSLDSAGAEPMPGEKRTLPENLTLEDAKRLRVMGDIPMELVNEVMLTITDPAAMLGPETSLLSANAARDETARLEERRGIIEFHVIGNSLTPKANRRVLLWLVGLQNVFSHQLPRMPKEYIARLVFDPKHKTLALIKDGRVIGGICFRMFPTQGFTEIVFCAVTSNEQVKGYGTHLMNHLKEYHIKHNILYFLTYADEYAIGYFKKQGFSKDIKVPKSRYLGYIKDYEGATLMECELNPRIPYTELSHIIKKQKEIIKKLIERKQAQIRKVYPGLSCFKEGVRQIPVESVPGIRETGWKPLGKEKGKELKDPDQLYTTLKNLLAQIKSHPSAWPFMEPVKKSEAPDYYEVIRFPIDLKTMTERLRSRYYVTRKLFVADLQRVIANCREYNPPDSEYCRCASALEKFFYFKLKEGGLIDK
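Enzyme at 20nM final was mixed with library compounds for 15 min at room temperature. Peptide H3(1-25) at 75uM, acetyl-CoA at 70uM and ThioGlo1 at 50uM were then added. Plates were read immediately and after 20 min (Ex340nm/Em540nm).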
Sfp inh = inhibitors of Bacillus subtilis Sfp phosphopantetheinyl transferase; Q9F4F7; Biochemical Sfp PPTase activity, qHTS; Potency, µM, without a hit: largest response in the series, negative = inhibition, hits mostly inhibitors; 3.5% of 310,000 active; AID 1490;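 note: the enzyme is Sfp with the accession as filed and its product quenches rhodamine fluorescence; potency is the fitted concentration of half-maximal effect; 0% = enzyme reaction without inhibitor and -100% = no enzyme wells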
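Fluorescence-quenching assay with 15 nM Sfp, 5 uM rhodamine-CoA and 12.5 uM BHQ-2-labelled ybbR peptide in pH 7.6 Hepes/MgCl2 buffer. Enzyme was pre-incubated with compound for 15 min at room temperature. Rate was taken from the 30-min fluorescence change (525/598 nm).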
GLS inhibitor = blocks human kidney-isoform glutaminase activity. O94925. GLS enzymatic activity, qHTS titration. Potency, µM (titrated, usually from 45.5 µM), without a hit: at the top dose activity change, negative = inhibition, actives largely listed as inhibitors. 0.21% of 410,000 active; note: potency is the fitted concentration of half-maximal effect; % is set by controls: 0 for no effect and ±100 for the full control effect
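Glutamate formation by hKGA was monitored fluorometrically using coupled glutamate oxidase, HRP and Amplex Red. Substrate was added as 1 mM L-glutamine solution; incubation was 30 min at RT after an initial read.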
GR counterassay = inhibits human glutathione reductase in TrxR1 counterassay; purified GR, DTNB reduction absorbance 405 nm kinetic; shares compounds with TrxR1 inh-1; activity change, negative = inhibition, % at 57.1 µM; 55 tested, under 10 active
TrxR1 inh-2 = blocks rat thioredoxin reductase 1 in hit validation; recombinant TrxR1, NADPH fluorescence consumption, selenite substrate; shares compounds with TrxR1 inh-1; 50% of 55 active; Potency, µM, hits mostly inhibitors
TrxR1 insulin MOA = inhibits TrxR1-driven insulin reduction; shares compounds with TrxR1 inh-1; TrxR1 Trx-coupled insulin reduction, NADPH absorbance 340 nm; Potency, µM; 20% of 55 active;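 active = compounds with a measured potency under 100 micromolar; inconclusive = filed, but no rule given; inactive = potency at or above that, or unmeasurable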
TrxR1 inh-3 = rat thioredoxin reductase 1 inhibition, DTNB assay; shares compounds with TrxR1 inh-1; AID 652256; Potency, µM; purified TrxR1, DTNB reduction, A412; 90% of 55 active;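 active = a half-inhibiting concentration could be measured and was below 100 µM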
GLS hit conf = glutaminase (human) inhibition, hit confirmation; 35 tested, under 10 active; biochemical glutaminase enzyme inhibition assay; Potency, µM (doses to about 46.1 µM), for inactives: at the top dose activity change, negative = inhibition, most hits filed as inhibitors; shares compounds with GLS inhibitor; AID 624261; calls by dose curve
HRP GOx counter = counter-screen for glutaminase inhibitors: HRP coupled enzyme inhibition; shares compounds with GLS inhibitor; HRP/glutamate oxidase coupled Amplex Red fluorescence counterscreen; activity change, negative = inhibition, % at 46.1 µM; 35 tested, under 10 active
GLS HEK tox = HEK-293 cytotoxicity, glutaminase hit confirmation | shares compounds with GLS inhibitor | HEK-293 viability, CellTiter-Glo luminescence, 24 h | activity change, negative = cytotoxicity, % at 46.1 µM | 35 tested, under 10 active
Numbers without * were called inactive; i = inactive; ? = inconclusive; . = no result shown; [ ] = remark or other dose. Unless noted, calls come from the whole dose curve; as a rule, active = well fitted curve in the direction sought with a large enough effect; inconclusive = small, poorly fitted or top-dose-only effect, or another doubt; inactive = no such curve, though single readings can be large; an effect the other way counts as inactive or inconclusive.

SMILES	TrxR1 inh-1	TrxR1 substrate	VDR inh	GCN5L2 inh	Sfp inh	GLS inhibitor	GLS hit conf	HRP GOx counter	GLS HEK tox	others
COc1ccc(OC)c(S(=O)(=O)Nc2ccccc2O)c1	-5%[57.1 µM]	4%[57.1 µM]	13%	.	.	10µM*	?	?	-2
Cc1ccc(-c2nc(C)sc2CC(=O)NCc2ccco2)cc1	50µM*	10%	-19%	-5%	?	5%	.	.	.	GR counterassay=-8;TrxR1 inh-2=5.3*;TrxR1 insulin MOA=i;TrxR1 inh-3=10µM*
CCOC(=O)CC(NS(=O)(=O)c1ccc2[nH]cc(C(=O)O)c(=O)c2c1)c1ccc(OCC)c(OC)c1 (stereo not drawn)	-11%[57.1 µM]	-4%[57.1 µM]	35%	-19%	8%	16µM*	21µM*	6	-1
COc1ccc(-c2noc(-c3ccc(NC4CCCC4)c([N+](=O)[O-])c3)n2)cc1	5%	0%	7%	-6%	.	3%	.	.	.
COc1ccc(S(=O)(=O)Nc2cccc3ccc(O)cc23)cc1	8%[57.1 µM]	6%[57.1 µM]	5%	.	.	11µM*	-3%	?	?
NS(=O)(=O)c1ccc(CNS(=O)(=O)c2cc(C(=O)O)ccc2Cl)cc1	15%	6%	4%	-8%	28%	11µM*	5.8µM*	-1	-12
O=C(NCc1cccs1)c1cc(-c2cccc(Cl)c2)on1	22%	5%	5%	-20%	6%	-2%	.	.	.
CCN(CC)c1ccc(N)cc1S(=O)(=O)Nc1ccccc1OC	?	-6%	40µM*	-25%	11µM*	7.1µM*	-5%	?	3
O=S(=O)(c1ccc(Cl)cc1)N1CCN2CCCC2C1 (stereo not drawn)	2%	1%	-9%	-1%	18%	-2%	.	.	.
O=[N+]([O-])c1ccc(Cl)c(S(=O)(=O)Nc2cccc(S(=O)(=O)NC3=NCCC3)c2)c1	2.5µM*	3%	79µM*	-10%	.	1%	.	.	.	GR counterassay=6;TrxR1 inh-2=0.6*;TrxR1 insulin MOA=i;TrxR1 inh-3=0.051µM*
CCOc1ccc(C2/C(=C(\O)c3ccc4c(c3)OCCO4)C(=O)C(=O)N2CCCN2CCOCC2)cc1 (stereo not drawn)	?	-13%	-3%	-17%	11%	2%	.	.	.
COc1ccc(S(=O)(=O)Nc2c(O)ccc3ccccc23)cc1OC	-13%[57.1 µM]	-5%[57.1 µM]	?	.	.	?	-7%	?	-10
CCOC(=O)c1c(C)n(C)c2c1cc(OC(C)=O)c1ccccc12	3%[57.1 µM]	-5%[57.1 µM]	-21%	-1%	13%	6%	.	.	.
Clc1cccc(-c2ccc(/C=N/n3cnnc3)o2)c1	0%	5%	-16%	-11%	-21%	3%	.	.	.
COc1cccc(NC(=O)CSc2nc3n[nH]c(C)c3c(=N)n2-c2cccc(OC)c2)c1	19%[57.1 µM]	10%	19%	-29%	14%	-1%	.	.	.
Cc1ccc(NS(=O)(=O)c2cc(C(=O)O)ccc2Cl)cc1	5%[57.1 µM]	11%[57.1 µM]	?	-5%	8%	11µM*	?	-3	-5
Cc1cccc2cc(CN(Cc3ccco3)C(=O)c3ccco3)c(=O)[nH]c12	8%	8%	4%	1%	25%	11%	.	.	.
O=C(O)c1ccccc1NS(=O)(=O)c1cccc(-n2sc3ccccc3c2=O)c1	92%	-11%	10µM*	0.45µM*	2µM*	7.1µM*	5.2µM*	11	8
CSc1ccc(/C=C/c2nc3ccccc3n2S(=O)(=O)c2ccc(F)c(C)c2)cc1	23%[57.1 µM]	24%[57.1 µM]	-4%	2%	.	5%	.	.	.
COc1cccc(-c2cnc3c(NC=O)cc(-c4ccc(O)c(OC)c4)cn23)c1	.	.	.	.	.	0%	.	.	.
CCOC(=O)CC(NC(=O)CCS(=O)(=O)c1ccc2c(c1)n(C)c(=O)c(=O)n2C)c1ccc(C)cc1 (stereo not drawn)	18%	18%	-9%	-19%	22%	-7%	.	.	.
COc1ccc2c(c1)cc1n2CCN=C1NCCO	-10%	15%	6%	-18%	15%	-16%	.	.	.
